From the supplement of paper PMC10127200
Counter-ions that a name gives are not always drawn.

Assays:
Experiment in all cases: Euclidean distance of Cell Painting phenotypic profile (signed KS, 77 features) to DMSO centroid (dimensionless distance); 5 or 10 uM (library dependent); higher = stronger phenotypic change vs DMSO (phenoactivity)
Conditions in all cases: 48 h
786-O = tested on: 786-O
Method in brief: (§1)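 Five cancer lines and a healthy fibroblast line received library compounds at 10 or 5 uM (library-dependent, 0.1% DMSO final) for 48 h. Stained cells were imaged confocally at 20X (9 fields/well). Harmony extracted 77 features, each scored as a signed Kolmogorov-Smirnov statistic against same-plate vehicle wells. Profiles were plate-position corrected, correlation-weighted and replicate-averaged at the top dose. Phenoactivity is the Euclidean distance from each profile to the median vehicle profile.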

A549 = tested on: A549
Method in brief: as §1

DU145 = tested on: DU145
Method in brief: as §1

FB = tested on: FB
Method in brief: as §1

HEPG2 = tested on: HEPG2
Method in brief: as §1

OVCAR4 = tested on: OVCAR4
Method in brief: as §1

SMILES | Euclidean distance (786-O) | Euclidean distance (A549) | Euclidean distance (DU145) | Euclidean distance (FB) | Euclidean distance (HEPG2) | Euclidean distance (OVCAR4)
OC[C@H]1O[C@@H](c2ccc(Cl)c(Cc3ccc(O[C@H]4CCOC4)cc3)c2)[C@H](O)[C@@H](O)[C@@H]1O | 0.965 | 0.753 | 1.39 | 0.912 | 0.52 | 0.801
Cc1cn[nH]c1 [Fomepizole] | 0.803 | 0.542 | 1.4 | 0.868 | 1.97 | 0.897
CCOC(=O)C1=C(COCCN)NC(C)=C(C(=O)OC)C1c1ccccc1Cl (stereo not drawn) [Amlodipine Besylate] | 1.08 | 0.672 | 0.871 | 1.18 | 1.64 | 1.07
Cc1nc2cccc(N)c2c(=O)n1C1CCC(=O)NC1=O (stereo not drawn) [Avadomide(CC-122)] | 0.872 | 1.22 | 1.16 | 1.02 | 0.382 | 0.966
Cc1ccc(Cl)c(Nc2ccccc2C(=O)O)c1Cl [Meclofenamate Sodium] | 1.09 | 1.34 | 1.66 | 1.48 | 0.74 | 1.94
Nc1ccc(S(=O)(=O)Nc2ccnn2-c2ccccc2)cc1 [Sulfaphenazole] | 0.816 | 0.571 | 1.03 | 0.58 | 0.469 | 1.26
C[C@H](CCC(=O)O)[C@H]1CC[C@H]2[C@@H]3[C@H](O)C[C@@H]4C[C@H](O)CC[C@]4(C)[C@H]3CC[C@]12C [Chenodeoxycholic Acid] | 0.805 | 0.691 | 0.826 | 0.881 | 0.737 | 1.08
COc1ccc(S(=O)(=O)Nc2cccnc2Nc2ccc(O)cc2)cc1 | 2.73 | 2.61 | 3.18 | 2.99 | 3.33 | 3.12
CC(=O)Nc1ccccc1 [Acetanilide] | 0.827 | 0.504 | 0.799 | 0.893 | 0.768 | 1.34
CC(=O)OCC(=O)[C@@]1(O)[C@H](C)C[C@H]2[C@@H]3CCC4=CC(=O)C=C[C@]4(C)[C@@]3(F)[C@@H](O)C[C@@]21C [Dexamethasone Acetate] | 1.08 | 2.1 | 2.41 | 1.85 | 0.691 | 1.67
C=C(C)[C@@H]1CC[C@]2(CO)CC[C@]3(C)[C@H](CC[C@@H]4[C@@]5(C)CC[C@H](O)C(C)(C)[C@@H]5CC[C@]43C)[C@@H]12 [Betulin] | 1.24 | 0.846 | 1.07 | 1.2 | 0.765 | 1.1
O=C(CCc1ccc(O)cc1)c1c(O)cc(O)cc1O[C@@H]1O[C@H](CO)[C@@H](O)[C@H](O)[C@H]1O [Phlorizin] | 0.911 | 1.18 | 0.673 | 0.849 | 1.02 | 0.783
CCc1cncnc1N1CCN(Cc2nc3ccc(C(F)(F)F)cc3[nH]2)CC1 | 1.03 | 0.742 | 0.956 | 1.1 | 0.883 | 1.13
OC1CN(CCCOCCc2ccc3sccc3c2)C1 [Edonerpic maleate] | 0.947 | 0.582 | 0.87 | 1.18 | 0.525 | 0.97
O=C(O)Cc1ccccc1Nc1c(Cl)cccc1Cl [Diclofenac Potassium] | 1.38 | 0.427 | 0.963 | 1.35 | 1.1 | 0.893
CN(C)CCN(Cc1ccccc1)c1ccccn1 [Tripelennamine HCl] | 1.42 | 0.863 | 0.966 | 1.05 | 0.581 | 1.72
Oc1ccc([C@H]2COc3cc(O)ccc3C2)cc1 (racemic) | 1.39 | 0.796 | 1.27 | 0.952 | 0.464 | 0.928
CC1OC2(CS1)CN1CCC2CC1 (stereo not drawn) [Cevimeline] | 1.52 | 1.3 | 0.896 | 1.55 | 0.72 | 1.48
C[C@]1(COc2ccc(N3CCC(Oc4ccc(OC(F)(F)F)cc4)CC3)cc2)Cn2cc([N+](=O)[O-])nc2O1 [Delamanid] | 0.922 | 1.11 | 0.888 | 0.823 | 0.492 | 0.969
Cc1ccc(S(=O)(=O)OCC(=O)Nc2ccc(C(=O)O)c(O)c2)cc1 | 1.33 | 1.22 | 1.04 | 0.948 | 0.793 | 1.47
CC(C)Oc1ccc2c(=O)c(-c3ccccc3)coc2c1 [Ipriflavone (Osteofix)] | 1.22 | 1.44 | 1.15 | 1.17 | 0.723 | 2.28
CCn1c(N)c(C(=O)NC)c(=O)c2ccc(C#CC(C)(O)COC)nc21 (stereo not drawn) | 0.634 | 0.765 | 0.681 | 1.97 | 1.53 | 0.668
C=C1CC[C@H](O)C/C1=C/C=C1\CCC[C@]2(C)[C@@H]([C@H](C)CCCC(C)(C)O)CC[C@@H]12 [Calcifediol] | 1.61 | 0.811 | 0.927 | 1.4 | 0.618 | 2.24
CNC(=O)c1ccc(N2C(=S)N(c3ccc(C#N)c(C(F)(F)F)c3)C(=O)C2(C)C)cc1F [Enzalutamide (MDV3100)] | 0.957 | 1.37 | 1.2 | 1.38 | 0.965 | 1.18

SMILES | Euclidean distance (786-O) | Euclidean distance (A549) | Euclidean distance (DU145) | Euclidean distance (FB) | Euclidean distance (HEPG2) | Euclidean distance (OVCAR4)
CCOc1ccc2nc(S(N)(=O)=O)sc2c1 [Ethoxzolamide] | 0.892 | 0.718 | 1.34 | 1.35 | 1.09 | 0.937
COCCCOc1ccnc(C[S+]([O-])c2nc3ccccc3[nH]2)c1C (stereo not drawn) [Rabeprazole] | 1.5 | 0.662 | 0.942 | 1.03 | 1.49 | 0.928
Cc1ccc(NCCCc2ccccc2)c(N)c1 | 0.637 | 0.572 | 0.826 | 0.816 | 0.57 | 0.53
COc1ccc(CCc2nc3cc(-c4c(C)noc4C)ccc3n2C[C@H](C)N2CCOCC2)cc1Cl | 2.58 | 1.55 | 0.967 | 1.73 | 1.67 | 1.78
NC1CCN(c2nc3c(cc2F)c(=O)c(C(=O)O)cn3-c2ccc(F)cc2F)C1 (stereo not drawn) [Tosufloxacin p-Toluenesulfonate Hydrate] | 0.975 | 1.03 | 0.829 | 1.12 | 0.47 | 1.3
Cc1c(Cl)cccc1Nc1ncccc1C(=O)O [Clonixin] | 0.846 | 1.1 | 1.6 | 1.11 | 0.606 | 0.98
O=C(Nc1cccc2c(=O)cc(-c3nnn[nH]3)oc12)c1ccc(OCCCCc2ccccc2)cc1 [Pranlukast] | 0.942 | 1.36 | 0.906 | 0.842 | 1.13 | 0.86
CCC/C=C1\OC(=O)C2=C1CCC=C2 [Ligustilide] | 0.797 | 0.613 | 0.83 | 1.01 | 0.638 | 1.1
CC(C)(O)c1cc(Nc2cc(Oc3cn(C4CC4)nc3C3CCOCC3)ccn2)ccn1 | 0.999 | 0.879 | 1.32 | 1.38 | 1.09 | 1.36
CO[C@H]1C[C@@H]2CC[C@@H](C)[C@@](O)(O2)C(=O)C(=O)N2CCCC[C@H]2C(=O)O[C@H]([C@H](C)C[C@@H]2CC[C@@H](O)[C@H](OC)C2)CC(=O)[C@H](C)/C=C(\C)[C@@H](O)[C@@H](OC)C(=O)[C@H](C)C[C@H](C)/C=C/C=C/C=C/1C [Rapamycin (Sirolimus)] | 2.74 | 1.97 | 1.21 | 3.07 | 1.86 | 2.1
CC(=O)[C@H]1CC[C@H]2[C@@H]3C=CC4=CC(=O)CC[C@@]4(C)[C@@H]3CC[C@]12C [Dydrogesterone] | 0.672 | 0.859 | 0.732 | 1.15 | 1.01 | 0.899
Nc1ccn([C@@H]2O[C@H](CO)[C@@H](O)C2(F)F)c(=O)n1 [Gemcitabine] | 2.58 | 2.74 | 3.26 | 2.91 | 2.74 | 2.98
COc1ccc(-c2ccc3ncc4c(c3c2)n(-c2ccc(N3CCNCC3)c(C(F)(F)F)c2)c(=O)n4C)cn1 | 6.24 | 5.51 | 7.61 | 6.11 | 5.69 | 5.98
C=C1CCN([C@H](C)[C@](O)(Cn2cncn2)c2ccc(F)cc2F)CC1 [Efinaconazole] | 0.843 | 0.567 | 0.723 | 0.84 | 0.73 | 0.881
O=C1C(O)=C([C@H]2CC[C@H](c3ccc(Cl)cc3)CC2)C(=O)c2ccccc21 [Atovaquone] | 1.3 | 0.846 | 1.08 | 1.41 | 0.566 | 1.08
CC(C)=CCC/C(C)=C/CC/C(C)=C/CC/C(C)=C/CC/C(C)=C/CC/C(C)=C/CC1=C(C)C(=O)c2ccccc2C1=O [Vitamin K2] | 1.17 | 1.16 | 1.1 | 0.823 | 0.747 | 1.54
CS(=O)(=O)CCNCc1ccc(-c2ccc3ncnc(Nc4ccc(OCc5cccc(F)c5)c(Cl)c4)c3c2)o1 [Lapatinib] | 4.13 | 3.1 | 2.2 | 2.22 | 3.72 | 3.77
O=C(NCc1ccncc1)C12CC3CC(C1)CC(c1ccc(Cl)cc1)(C3)C2 | 1.47 | 1.24 | 1.1 | 0.743 | 0.955 | 0.981
CCCS(=O)(=O)Nc1ccc(F)c(C(=O)c2c[nH]c3ncc(Cl)cc23)c1F | 0.904 | 1.4 | 0.951 | 1.12 | 2.17 | 0.992
CC(C)OC(=O)C(C(=O)OC(C)C)=C1SC=CS1 [Malotilate] | 1.94 | 1.09 | 0.92 | 1.39 | 1.08 | 1.29
C[C@]12CC[C@@H]3c4ccc(O)cc4CC[C@H]3[C@@H]1CC[C@@H]2OC(=O)CCC1CCCC1 [Estradiol Cypionate] | 1.29 | 1.56 | 1.4 | 1.23 | 0.84 | 1.34
CC[C@H]1OC(=O)[C@H](C)[C@@H](O[C@H]2C[C@@](C)(OC)[C@@H](O)[C@H](C)O2)[C@H](C)[C@@H](O[C@@H]2O[C@H](C)C[C@H](N(C)C)[C@H]2O)[C@](C)(O)C[C@@H](C)CN(C)[C@H](C)[C@@H](O)[C@]1(C)O [Azithromycin Dihydrate] | 1.29 | 1.33 | 1.5 | 1.18 | 1.71 | 1.15
CC(C)=CCC/C(C)=C/CC/C(C)=C/CCC(=O)OC/C=C(\C)CCC=C(C)C [Gefarnate] | 0.868 | 0.898 | 0.637 | 1.09 | 0.64 | 0.606
C[C@H](N)[C@H](O)c1cccc(O)c1 [Metaraminol Bitartrate] | 0.87 | 0.731 | 0.8 | 1.26 | 0.768 | 0.946
